From PubChem BioAssay AID1159580 (chemical genetic matrix, 2015)
Screen size: about 5,500 compounds; about 2,000 (36%) were called active. Another 18% or so got no clear call; they are omitted. No stated cut-off is given here; in the data, active means normalized growth mostly below about 0.91 (no sharp cut-off); inconclusive means no clear call, values can overlap the other calls; inactive means mostly above about 0.92. Some of the results follow.

Test: chemical genetic growth profiling, strain panel (AID 1159580);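 further: tested at 20 µM; growth read once vehicle control cultures reached saturation at 30 °C; 1 = growth at the plate median or of vehicle wells; lower values mean less growth of the strain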
Conditions: growth OD

Measured: normalized growth

Oc1cc(O)c2c(c1)O[C@H](c1ccc(O)c(O)c1)[C@@H](O)C2
inactive: S. cerevisiae deletion strains, locus YJR066W, strain TOR1, hits give low values 0.927 | S. cerevisiae deletion strains, locus YJR075W, strain HOC1, hits give low values 1 | S. cerevisiae deletion strains, locus YKL009W, strain mrt4, hits give low values 0.991 | S. cerevisiae deletion strains, locus YKL068W, hits give low values 0.977 | S. cerevisiae deletion strains, locus YKL085W, strain MDH1 (second series), hits give low values 0.981 | S. cerevisiae deletion strains, locus YKL085W, strain MDH1, hits give low values 0.981 | S. cerevisiae deletion strains, locus YKL160W, strain elf1, hits give low values 1.02 | S. cerevisiae deletion strains, locus YKR001C, strain vps1, hits give low values 1.03 | S. cerevisiae deletion strains, locus YKR026C, strain gcn3, hits give low values 0.973 | S. cerevisiae deletion strains, locus YKR091W, strain srl3, hits give low values 1.01 | S. cerevisiae deletion strains, locus YLL001W, strain dnm1, hits give low values 1.01 | S. cerevisiae deletion strains, locus YLL026W, hits give low values 1 | S. cerevisiae deletion strains, locus YLL041C, strain sdh2, hits give low values 1.01 | S. cerevisiae deletion strains, locus YLR027C, strain aat2, hits give low values 1.02 | S. cerevisiae deletion strains, locus YLR039C, strain RIC1, hits give low values 0.919 | S. cerevisiae deletion strains, locus YLR058C, strain SHM2, hits give low values 0.973 | S. cerevisiae deletion strains, locus YLR102C, strain apc9, hits give low values 0.985 | S. cerevisiae deletion strains, locus YLR113W, strain HOG1, hits give low values 0.987 | S. cerevisiae deletion strains, locus YLR221C, strain rsa3, hits give low values 1.02 | S. cerevisiae deletion strains, locus YLR258W, strain gsy2, hits give low values 1 | S. cerevisiae deletion strains, locus YLR262C, strain YPT6 (second series), hits give low values 1.02 | S. cerevisiae deletion strains, locus YLR262C, strain YPT6, hits give low values 0.945 | S. cerevisiae deletion strains, locus YLR268W, strain sec22, hits give low values 1.02 | S. cerevisiae deletion strains, locus YLR320W, strain mms22, hits give low values 1.01 | S. cerevisiae deletion strains, locus YLR330W, strain CHS5, hits give low values 1 | S. cerevisiae deletion strains, locus YLR342W, strain FKS1 (second series), hits give low values 1.02 | S. cerevisiae deletion strains, locus YLR342W, strain FKS1, hits give low values 1.01 | S. cerevisiae deletion strains, locus YLR357W, strain rsc2, hits give low values 0.987 | S. cerevisiae deletion strains, locus YLR370C, strain arc18, hits give low values 1.01 | S. cerevisiae deletion strains, locus YLR371W, strain rom2, hits give low values 1.01 | S. cerevisiae deletion strains, locus YLR384C, strain iki3, hits give low values 0.997 | S. cerevisiae deletion strains, locus YLR418C, strain cdc73, hits give low values 0.965 | S. cerevisiae deletion strains, locus YML016C, strain PPZ1, hits give low values 0.999 | S. cerevisiae deletion strains, locus YML032C, strain rad52, hits give low values 0.947 | S. cerevisiae deletion strains, locus YML120C, strain ndi1, hits give low values 1.01 | S. cerevisiae deletion strains, locus YML124C, strain tub3, hits give low values 0.985 | S. cerevisiae deletion strains, locus YMR058W, strain fet3, hits give low values 1.02 | S. cerevisiae deletion strains, locus YMR078C, strain ctf18, hits give low values 0.984 | S. cerevisiae deletion strains, locus YMR125W, strain sto1, hits give low values 1.01 | S. cerevisiae deletion strains, locus YMR129W, hits give low values 1.02 | S. cerevisiae deletion strains, locus YMR205C, strain PFK2, hits give low values 1 | S. cerevisiae deletion strains, locus YMR223W, strain ubp8, hits give low values 0.972 | S. cerevisiae deletion strains, locus YMR231W, strain pep5, hits give low values 1 | S. cerevisiae deletion strains, locus YMR263W, strain SAP30, hits give low values 0.993 | S. cerevisiae deletion strains, locus YMR307W, strain GAS1, hits give low values 1.01 | S. cerevisiae deletion strains, locus YNL067W, strain RPL9B, hits give low values 0.983 | S. cerevisiae deletion strains, locus YNL071W, strain lat1, hits give low values 1.02 | S. cerevisiae deletion strains, locus YNL128W, strain TEP1, hits give low values 0.97 | S. cerevisiae deletion strains, locus YNL183C, strain NPR1, hits give low values 0.95 | S. cerevisiae deletion strains, locus YNL209W, strain ssb2, hits give low values 1.01 | S. cerevisiae deletion strains, locus YNL233W, strain BNI4, hits give low values 0.993 | S. cerevisiae deletion strains, locus YNL248C, strain rpa49, hits give low values 1.03 | S. cerevisiae deletion strains, locus YNL250W, strain rad50, hits give low values 0.981 | S. cerevisiae deletion strains, locus YNL271C, strain bni1, hits give low values 0.988 | S. cerevisiae deletion strains, locus YNL298W, strain CLA4, hits give low values 0.969 | S. cerevisiae deletion strains, locus YNL307C, strain MCK1, hits give low values 0.989 | S. cerevisiae deletion strains, locus YNL322C, strain KRE1 (second series), hits give low values 1.01 | S. cerevisiae deletion strains, locus YNL322C, strain KRE1, hits give low values 0.99 | S. cerevisiae deletion strains, locus YNR049C, strain mso1, hits give low values 1 | S. cerevisiae deletion strains, locus YNR052C, strain pop2, hits give low values 0.995 | S. cerevisiae deletion strains, locus YOL012C, strain htz1 1.07 | S. cerevisiae deletion strains, locus YOL147C, strain pex11, hits give low values 0.979 | S. cerevisiae deletion strains, locus YOR001W, strain rrp6, hits give low values 1.02 | S. cerevisiae deletion strains, locus YOR061W, strain CKA2, hits give low values 0.97 | S. cerevisiae deletion strains, locus YOR069W, strain VPS5, hits give low values 0.994 | S. cerevisiae deletion strains, locus YOR070C, strain gyp1, hits give low values 0.996 | S. cerevisiae deletion strains, locus YOR080W, strain dia2, hits give low values 1 | S. cerevisiae deletion strains, locus YOR083W, strain WHI5, hits give low values 1.02 | S. cerevisiae deletion strains, locus YOR106W, strain vam3, hits give low values 1.03 | S. cerevisiae deletion strains, locus YOR136W, strain idh2, hits give low values 1 | S. cerevisiae deletion strains, locus YOR144C, strain elg1, hits give low values 0.983 | S. cerevisiae deletion strains, locus YOR184W, strain ser1, hits give low values 0.995 | S. cerevisiae deletion strains, locus YOR231W, strain MKK1, hits give low values 0.987 | S. cerevisiae deletion strains, locus YOR265W, strain rbl2, hits give low values 1 | S. cerevisiae deletion strains, locus YOR270C, strain vph1, hits give low values 1.07 | S. cerevisiae deletion strains, locus YOR290C, strain snf2, hits give low values 0.971 | S. cerevisiae deletion strains, locus YOR316C, strain cot1, hits give low values 0.979 | S. cerevisiae deletion strains, locus YPL051W, strain arl3, hits give low values 1.02 | S. cerevisiae deletion strains, locus YPL078C, strain atp4, hits give low values 1.01 | S. cerevisiae deletion strains, locus YPL106C, strain sse1, hits give low values 1 | S. cerevisiae deletion strains, locus YPL240C, strain hsp82, hits give low values 1 | S. cerevisiae deletion strains, locus YPL256C, strain CLN2, hits give low values 0.984 | S. cerevisiae deletion strains, locus YPR119W, strain clb2, hits give low values 0.983 | S. cerevisiae deletion strains, locus YPR141C, strain kar3, hits give low values 0.972 | S. cerevisiae deletion strains, locus YPR163C, strain tif3, hits give low values 0.992 | S. cerevisiae deletion strains, locus YPR167C, strain met16, hits give low values 0.975 | S. cerevisiae deletion strains, strain wtn01, hits give low values 1.05 | S. cerevisiae strains, strain wild type, hits give low values 0.985
